# IDE exosite FP – exo-site inhibitors of human IDE, primary screen, biochemical, fluorescence anisotropy, probe displacement; AID 1259349, 2017; actives 6.3% (n = 17,000); purified IDE, FL-6b probe fluorescence polarization; stronger effect = lower value; z-score at 20 µM; Insulin-degrading enzyme (Homo sapiens), P14735;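 active means z-score of -3 or lower, meaning strong loss of probe binding signal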;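 further: His-tagged human IDE residues 42-1019 made in E. coli with 30 nM FL-6b probe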
# Target sequence (P14735 42-1019 limits assumed): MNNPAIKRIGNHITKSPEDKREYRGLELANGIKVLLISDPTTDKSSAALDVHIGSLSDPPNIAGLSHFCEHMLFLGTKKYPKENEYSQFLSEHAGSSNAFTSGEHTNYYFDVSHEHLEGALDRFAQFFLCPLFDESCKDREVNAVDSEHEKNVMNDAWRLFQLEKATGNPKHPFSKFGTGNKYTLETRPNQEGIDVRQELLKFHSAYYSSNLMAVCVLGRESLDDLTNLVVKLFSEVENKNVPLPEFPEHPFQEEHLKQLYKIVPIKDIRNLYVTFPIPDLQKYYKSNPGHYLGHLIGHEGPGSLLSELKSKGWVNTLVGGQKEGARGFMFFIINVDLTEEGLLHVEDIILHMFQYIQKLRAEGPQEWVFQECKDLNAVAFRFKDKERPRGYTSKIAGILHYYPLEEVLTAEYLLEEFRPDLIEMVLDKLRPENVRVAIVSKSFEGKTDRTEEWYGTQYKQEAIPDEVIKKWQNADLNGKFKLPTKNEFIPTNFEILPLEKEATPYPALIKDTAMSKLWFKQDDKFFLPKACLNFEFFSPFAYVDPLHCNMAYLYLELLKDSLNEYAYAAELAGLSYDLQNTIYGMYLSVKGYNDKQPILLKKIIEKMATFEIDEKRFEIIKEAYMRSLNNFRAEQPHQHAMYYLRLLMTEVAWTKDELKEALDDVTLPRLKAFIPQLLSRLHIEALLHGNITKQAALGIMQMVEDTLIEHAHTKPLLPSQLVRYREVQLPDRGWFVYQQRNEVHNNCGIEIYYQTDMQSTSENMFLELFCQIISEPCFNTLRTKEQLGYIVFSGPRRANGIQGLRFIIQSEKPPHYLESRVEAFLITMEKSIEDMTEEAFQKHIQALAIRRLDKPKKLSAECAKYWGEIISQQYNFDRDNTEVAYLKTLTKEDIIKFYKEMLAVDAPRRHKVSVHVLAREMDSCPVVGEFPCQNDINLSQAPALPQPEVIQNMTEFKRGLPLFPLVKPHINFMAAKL
# * hit, by the source's call; ! = not confirmed by another sample. Shown is part of a subset that was picked to be rich in hits.
SMILES,IDE exosite FP
O=C(c1ccccc1F)N1CC[C@H]2[C@H](CO)Nc3ccc(Br)cc3[C@H]21,1.4
CCS(=O)(=O)N1CCCCN2[C@H](CO)[C@H](c3ccc(-c4ccccc4F)cc3)[C@H]2C1,-2.2
CC[C@@H]1C/C=C\C[C@H](c2ccc(OC)cc2OC)NC(=O)[C@@H](C)CC(=O)N1,0.4
O=C1CN(S(=O)(=O)Cc2ccccc2)C[C@H]2[C@H](c3ccc(C#Cc4cccnc4)cc3)[C@@H](CO)N12,3.2
COc1cccc(-c2ccc([C@@H]3[C@@H](CO)N4CCCCN(Cc5cncnc5)C[C@H]34)cc2)c1,0.32
COc1ccc(S(=O)(=O)N2CCCCN3[C@H](C2)[C@@H](c2ccc(C#CC(C)C)cc2)[C@@H]3CO)cc1,2.6
C/C=C/c1ccc([C@@H]2[C@@H](CO)N[C@@H]2CN(CC(C)C)C(=O)c2ccccn2)cc1,-2
O=C(C1CCCCC1)N1CC(=O)N2[C@H](C1)[C@@H](c1ccc(-c3cccnc3)cc1)[C@@H]2CO,-0.83
C/C=C/c1ccc([C@H]2[C@@H](CO)N(C(=O)CC)[C@H]2CNC(=O)CC)cc1,2.4
CS(=O)(=O)N1[C@H](C#N)[C@H](c2ccccc2-c2ccccc2F)[C@H]1CO,-0.99
CNC[C@H]1Oc2cc(C3=CCCC3)ccc2S(=O)(=O)N([C@H](C)CO)C[C@@H]1C,-0.53
C[C@H]1CN([C@@H](C)CO)C(=O)Cc2cc(NC(=O)C3CC3)ccc2O[C@H]1CN(C)S(=O)(=O)c1cn(C)cn1,0.44
CCCN1[C@@H]2Cn3c(ccc(-c4ccccc4)c3=O)[C@H]1[C@@H](C(=O)NCC)[C@@H]2CO,0.53
CCC(=O)NC[C@H]1[C@@H](c2ccc(C3=CCCC3)cc2)[C@H](CO)N1C(C)=O,4
COc1cccc(CN2C[C@@H]3N[C@H](C2)C3c2ccc(-c3ccccc3C)cc2)c1 (stereo not given in full),-4*!
CC(C)(C)[S@@](=O)N1Cc2cc(C(=O)N[C@H]3CCN(Cc4ccccc4)C3)nc(-c3cccc(-c4cccnc4)c3)c2[C@H]1CCO,2.3
CC(=O)N1[C@H](CO)[C@H](c2ccc(C3=CCCC3)cc2)[C@@H]1CNC(=O)CC1CC1,4.4
CCCNC(=O)N(C)C[C@@H]1Oc2cc(C#C[C@@H](C)O)ccc2S(=O)(=O)N([C@@H](C)CO)C[C@H]1C,-0.098
COc1ccccc1-c1ccccc1[C@@H]1[C@H](C#N)N(C(=O)C2CCC2)[C@H]1CO,3.3
CCS(=O)(=O)N1CCCCN2[C@H](CO)[C@@H](c3ccc(C#Cc4ccccn4)cc3)[C@@H]2C1,-0.47
O=C(Cc1ccccn1)N1CC(=O)N2[C@H](C1)[C@@H](c1ccc(-c3ccc(F)cc3)cc1)[C@@H]2CO,1.9
COc1ccc(C#Cc2ccc([C@H]3[C@@H](CO)N4C(=O)CN(C(=O)Nc5ccccc5F)C[C@@H]34)cc2)cc1,5.2
CCC(=O)N1CC(=O)N2[C@H](C1)[C@H](c1ccc(C#CCc3ccccc3)cc1)[C@@H]2CO,0.49
C/C=C/c1ccc([C@@H]2[C@H](CO)N3C(=O)CN(Cc4ccc(C(=O)OC)cc4)C[C@@H]23)cc1,0.3
CC(C)C(=O)Nc1ccc2c(c1)C(=O)N(C)[C@H]1CC[C@H](CC(=O)NCCc3ccccc3)O[C@H]1CO2,-0.18
SMILES,IDE exosite FP
O=C(CN1CCOCC1)N1CC(=O)N2[C@H](CO)[C@@H](c3ccc(-c4cccc(F)c4)cc3)[C@H]2C1,1.2
COCCNC(=O)C[C@H]1C[C@@H]2c3cc(NC(=O)CN(C)C)ccc3O[C@@H]2[C@@H](CO)O1,0.72
CO[C@H]1CN(C)C(=O)c2cc(NS(=O)(=O)c3ccc(Cl)cc3)ccc2OC[C@H](C)N(C(=O)NC(C)C)C[C@@H]1C,1.6
CC(=O)N1CCCCN2[C@@H](CO)[C@H](c3ccc(-c4cccc(C)c4)cc3)[C@@H]2C1,-3.2*
Cc1ccc(OC(=O)N(C)C[C@H]2OCc3ccccc3-c3ccccc3C(=O)N([C@@H](C)CO)C[C@H]2C)cc1,0.73
C[C@@H](NC(=O)C[C@@H]1C[C@H]2c3cc(NS(=O)(=O)c4ccc(F)cc4)ccc3O[C@H]2[C@@H](CO)O1)c1ccccc1,-0.24
COCC(=O)N1CCCCN2[C@H](CO)[C@@H](c3ccc(C#Cc4ccccc4)cc3)[C@@H]2C1,-8.5*
O=C(C1CCC1)N1CC(=O)N2[C@H](CO)[C@@H](c3ccc(Br)cc3)[C@H]2C1,-0.54
O=C(c1ccccn1)N1CC(=O)N2[C@@H](CO)[C@@H](c3ccc(C#CCc4ccccc4)cc3)[C@@H]2C1,-4.7*
COc1cccc(-c2ccc([C@H]3[C@@H](CO)N4C(=O)CN(C(=O)C5CC5)C[C@@H]34)cc2)c1,-6.5*
CN1c2ccc(-c3ccccc3)cc2[C@H]2[C@H](CCN2C(=O)NC2CCCCC2)[C@@H]1CO,0.074
COCC(=O)N1CC(=O)N2[C@@H](CO)[C@@H](c3ccc(C#CCc4ccccc4)cc3)[C@@H]2C1,-4.7*
COc1ccccc1C(=O)Nc1ccc2c(c1)C(=O)N(C)C[C@H](OC)[C@H](C)CN(C(C)=O)[C@H](C)CO2,2.3
O=C(C1CCCCC1)N1CC(=O)N2[C@@H](CO)[C@H](c3ccc(-c4ccccc4F)cc3)[C@@H]2C1,-1.2
CC(=O)N1CCCCN2[C@H](C1)[C@@H](c1ccc(-c3ccc(C)cc3)cc1)[C@@H]2CO,-0.53
Cc1nn(C)cc1NC(=O)C[C@@H]1CC[C@@H]2[C@H](COc3ccc(NC(=O)C4CCOCC4)cc3C(=O)N2C)O1,-0.74
COc1ccc(C#Cc2ccc([C@@H]3[C@@H](CO)N4C(=O)CN(C(=O)C5CCOCC5)C[C@@H]34)cc2)cc1,-0.35
O=S(=O)(c1ccccc1)N1CCCCN2[C@@H](CO)[C@@H](c3ccc(C#Cc4ccccc4)cc3)[C@@H]2C1,-5.9*
Cc1ccccc1-c1ccc([C@@H]2[C@@H](CO)N3CCCCN(S(=O)(=O)c4ccc(F)cc4)C[C@H]23)cc1,2.4
CCC(=O)N1CCCCN2[C@@H](CO)[C@@H](c3ccc(-c4cccc(C(=O)N(C)C)c4)cc3)[C@@H]2C1,0.97
O=C(Cc1ccccc1)N1CC(=O)N2[C@H](C1)[C@@H](c1ccc(-c3cccc(F)c3)cc1)[C@@H]2CO,-3.5*
CC(=O)N1[C@H](CN(C(=O)c2ccccc2)C(C)C)[C@H](c2ccccc2)[C@@H]1CO,1.3
Cc1cccc(-c2ccc([C@@H]3[C@H]4CN(C(=O)c5ccncc5)CCCCN4[C@H]3CO)cc2)c1,-17*
COc1ccc2c3c([nH]c2c1)[C@H](CO)N(C(=O)Nc1ccc(F)cc1)CC31CCN(C(=O)Cc2ccncc2)CC1,1.2
CCCC#Cc1ccc([C@H]2[C@H](C#N)N(S(C)(=O)=O)[C@H]2CO)cc1,-0.24
SMILES,IDE exosite FP
O=C(C[C@@H]1CC[C@@H]2NC[C@@H](O)COC[C@H]2O1)NCCN1CCCCC1,-0.78
CCS(=O)(=O)N1CC2(CN(Cc3ccccc3F)[C@@H](CO)c3[nH]c4cc(OC)ccc4c32)C1,-0.44
C[C@@H]1CN([C@@H](C)CO)C(=O)CCCn2cc(nn2)CO[C@@H]1CN(C)S(=O)(=O)c1cccc(C#N)c1,1.2
COc1cccc(-c2ccc([C@@H]3[C@H]4CN(C(=O)CN5CCOCC5)CC(=O)N4[C@H]3CO)cc2)c1,-5.5*
COc1cccc(NC(=O)N2CC3(C2)[C@@H](c2ccccc2)[C@H](CO)N3C(C)=O)c1,-0.064
COc1cccc(-c2ccc([C@@H]3[C@H]4CN(C(=O)C5CC5)CC(=O)N4[C@H]3CO)cc2)c1,-11*
